A selection: hits, their analogues and other compounds. The true share with any hit is near 1.6%.
p53ts 32C tox: kills p53ts cells at the permissive temperature | 130,000 tested, 0.93% active | H1299-p53A138V at 32C, ATP luminescence viability, 24 h | Potency, µM (series often up to 46.1 µM), for the others: at the highest dose activity change, negative = cytotoxicity, usual class: cytotoxic;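 further: 0% = DMSO and -100% = full killing by reference compound; nearly all actives have a fitted effect of over 55% in size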
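H1299-p53 A138V cells (temperature-sensitive p53) exposed 24 h to up to 46 uM compound at 32C, where p53 is wild-type in conformation. Viability read as ATP luminescence and normalised to DMSO and 100 uM tamoxifen. AC50 fitted with the Hill equation.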
p53ts 39C kill: p53ts cell cytotoxicity, nonpermissive temperature | H1299-p53A138V viability at 39C, ATP luminescence, 24 h | Potency, µM (series often up to 46.1 µM), for inactives: at the highest dose activity change, negative = cell killing, most hits filed as cytotoxic | 130,000 tested, 1.5% active; further: on the % scale 0 is the no-effect control and ±100 the full control effect; nearly all actives have a fitted effect of over 55% in size
Imprint erasure: genomic imprint erasure induction | AID 1948 | 110,000 tested, 0.02% active | Potency, µM (doses to about 60.7 µM), for the others: at the top dose activity change, positive = activation, usual class: activators | mouse ES Peg3-LacZ reporter, beta-gal luminescence, 40 h
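Each well holds 300 Peg3LacZ-Neo (maternal) female ES cells incubated 40 h at 37C, 5% CO2. LacZ is measured by BetaGlo luminescence, with AC50 and maximum efficacy derived from dose-response curves.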
The depositor's hits bear a star; ! = not confirmed by another sample; [ ] = remark or other dose. The call rests on the fitted dose curve; in most records, active means well fitted curve in the direction sought with a large enough effect; inconclusive means small, poorly fitted or top-dose-only effect, or another doubt; inactive means no such curve, though single readings can be large; an effect the other way counts as inactive or inconclusive. Potency means the concentration at half of the fitted maximal effect.

`O=C(CSc1nc(-c2ccccc2)no1)N1CCCCC1` gave p53ts 32C tox -18%, p53ts 39C kill -24% and Imprint erasure 2%[10.9 µM].
CC1CCN(c2nc3ccc(C(=O)NCc4ccccc4)cc3s2)CC1 was read as p53ts 32C tox -6%, p53ts 39C kill -5% and Imprint erasure -4%[10.9 µM].
For Cc1ccc(Cn2c(=O)n(CCc3ccccc3)c(=O)c3sc4ccccc4c32)cc1 the results were p53ts 32C tox 1%, p53ts 39C kill -15% and Imprint erasure -13%[10.9 µM].
`COc1cccc(NC(CNS(=O)(=O)c2ccc(Cl)cc2)c2ccccc2)c1` (configuration not stated) gave p53ts 32C tox inconclusive, p53ts 39C kill 13µM* and Imprint erasure 2%[10.9 µM].
`Cc1ccc(SCc2cn3c(C)csc3n2)cc1` gave p53ts 32C tox inconclusive, p53ts 39C kill 13µM* and Imprint erasure -76%.
COC(=O)c1ccc(CSc2nc3c([nH]c4ccccc43)c(=O)n2-c2cc(C)cc(C)c2)o1 was read as p53ts 32C tox 16%, p53ts 39C kill 16µM* and Imprint erasure -4%[10.9 µM].
CN(C)C(=O)c1ccc(-c2nc(Nc3ccccc3)c3ccccc3n2)cc1 was read as p53ts 32C tox inconclusive, p53ts 39C kill inconclusive and Imprint erasure -10%.
Screening O=C(CSc1nnc(-c2ccccc2F)o1)Nc1ccccc1Cl returned p53ts 32C tox inconclusive, p53ts 39C kill 13µM* and Imprint erasure 11%[10.9 µM].
Screening CCOc1ccc(NC(=O)CSC2=Nc3ccccc3C3=NC(CC(=O)NCc4cccs4)C(=O)N23)cc1 (configuration not stated) returned p53ts 32C tox 6%, p53ts 39C kill -23% and Imprint erasure -7%[10.9 µM].
`N#C[C@@H](Cc1ccc(O)c(O)c1)C(=O)N1CCc2ccccc21` gave p53ts 32C tox 60% and p53ts 39C kill 43%.
COc1ccc(OC)c2sc(N3CCN(C(=O)C4CC4)CC3)nc12 was read as p53ts 32C tox inconclusive, p53ts 39C kill inconclusive and Imprint erasure -11%[10.9 µM].
For Nc1nc(Cl)nc2c1ncn2[C@@H]1O[C@H](COP(=O)(O)OP(=O)(O)OP(=O)(O)O)[C@H](O)[C@H]1O the results were Imprint erasure -9%.
c1ccc2nc(-c3nc4ccccc4[nH]3)ccc2c1 was read as p53ts 32C tox 3.2µM*, p53ts 39C kill 2µM* and Imprint erasure -94%.
For CCC(C)NC(=O)CSc1nc2n[nH]c(C)c2c(=N)n1-c1cc(Cl)ccc1C (configuration not stated) the results were p53ts 32C tox inconclusive, p53ts 39C kill 13µM* and Imprint erasure -12%[10.9 µM].
For CNC(=O)c1sc2ncccc2c1-n1cccc1 the results were p53ts 32C tox -3%, p53ts 39C kill 10% and Imprint erasure -6%[10.9 µM].
COc1cccc(C2Nc3ccccc3-c3nnc(SCc4ccccc4)nc3O2)c1OC (configuration not stated) was read as p53ts 32C tox -5%, p53ts 39C kill -9% and Imprint erasure 10%[10.9 µM].
For NS(=O)(=O)c1ccc(N=Nc2nc3[nH]c(=O)[nH]c(=O)c3[nH]2)cc1 the results were p53ts 32C tox 1%[9.22 µM], p53ts 39C kill 1%[9.22 µM] and Imprint erasure 3%[10.9 µM].
`COc1ccccc1NC(=O)c1c(NCc2ccc(C)o2)sc2c1CCC(C)C2` (configuration not stated) gave p53ts 32C tox inconclusive, p53ts 39C kill 15% and Imprint erasure -14%[10.9 µM].
Screening CCCCNc1c(C(=O)OCC)c(C)nc2c1cnn2CC returned p53ts 32C tox 37%, p53ts 39C kill 16µM*! and Imprint erasure -15%.
CC(C)c1cc(C(=O)Nc2ccc3c(c2)OCO3)no1 was read as p53ts 32C tox 16µM*, p53ts 39C kill inconclusive and Imprint erasure -58%.
Screening CC(C)(C)C(=O)NCCc1nc2ccccc2n1CCCCOc1ccc(Cl)cc1 returned p53ts 32C tox 6%, p53ts 39C kill 32µM* and Imprint erasure -7%[10.9 µM].
Cc1ccc(Cl)cc1-n1ncc2c(Nc3ccc4c(c3)OCCO4)ncnc21 was read as p53ts 32C tox -5%, p53ts 39C kill -17% and Imprint erasure -12%[10.9 µM].
Oc1ccccc1-c1cc(-c2ccc3c(c2)OCCO3)n[nH]1 was read as p53ts 32C tox 13µM*, p53ts 39C kill inconclusive and Imprint erasure -86%.
O=C(c1ccco1)N1CCN(c2ncnc3c2cnn3-c2ccccc2)CC1 was read as p53ts 32C tox -6%, p53ts 39C kill -3% and Imprint erasure -5%.
For Cc1ccccc1C(=O)Nc1ccc(OCc2cc(=O)n3cccc(C)c3n2)cc1 the results were p53ts 32C tox 1%, p53ts 39C kill 5% and Imprint erasure 13%[10.9 µM].
Screening O=C(Nc1onc2c1CCCC2)c1ccccc1 returned p53ts 32C tox inconclusive, p53ts 39C kill inconclusive and Imprint erasure -48%[10.9 µM].
